Nine compounds from ChEMBL document CHEMBL3988442, “University of Dundee, Small-Polar-MMV Screening Library” (2021) can be followed below.

For part of these data: Measured potencies and affinities stand elsewhere.

What all share (set-up): scale not given: direction of the effect not stated beside the values
Assay [1] concerns the target Protein translocase subunit SecA (Escherichia coli (strain K12)) (UniProt P10408). In words: Assay to Identify E. coli SecA ATPase Inhibitors. It counts as functional. Conditions: 30 µM.
Assay [2] addresses T1, Ubiquitin-activating enzyme e1, putative (Leishmania donovani (strain BPK282A1)) (UniProt E9BSI1).
T1 sequence (whole entry): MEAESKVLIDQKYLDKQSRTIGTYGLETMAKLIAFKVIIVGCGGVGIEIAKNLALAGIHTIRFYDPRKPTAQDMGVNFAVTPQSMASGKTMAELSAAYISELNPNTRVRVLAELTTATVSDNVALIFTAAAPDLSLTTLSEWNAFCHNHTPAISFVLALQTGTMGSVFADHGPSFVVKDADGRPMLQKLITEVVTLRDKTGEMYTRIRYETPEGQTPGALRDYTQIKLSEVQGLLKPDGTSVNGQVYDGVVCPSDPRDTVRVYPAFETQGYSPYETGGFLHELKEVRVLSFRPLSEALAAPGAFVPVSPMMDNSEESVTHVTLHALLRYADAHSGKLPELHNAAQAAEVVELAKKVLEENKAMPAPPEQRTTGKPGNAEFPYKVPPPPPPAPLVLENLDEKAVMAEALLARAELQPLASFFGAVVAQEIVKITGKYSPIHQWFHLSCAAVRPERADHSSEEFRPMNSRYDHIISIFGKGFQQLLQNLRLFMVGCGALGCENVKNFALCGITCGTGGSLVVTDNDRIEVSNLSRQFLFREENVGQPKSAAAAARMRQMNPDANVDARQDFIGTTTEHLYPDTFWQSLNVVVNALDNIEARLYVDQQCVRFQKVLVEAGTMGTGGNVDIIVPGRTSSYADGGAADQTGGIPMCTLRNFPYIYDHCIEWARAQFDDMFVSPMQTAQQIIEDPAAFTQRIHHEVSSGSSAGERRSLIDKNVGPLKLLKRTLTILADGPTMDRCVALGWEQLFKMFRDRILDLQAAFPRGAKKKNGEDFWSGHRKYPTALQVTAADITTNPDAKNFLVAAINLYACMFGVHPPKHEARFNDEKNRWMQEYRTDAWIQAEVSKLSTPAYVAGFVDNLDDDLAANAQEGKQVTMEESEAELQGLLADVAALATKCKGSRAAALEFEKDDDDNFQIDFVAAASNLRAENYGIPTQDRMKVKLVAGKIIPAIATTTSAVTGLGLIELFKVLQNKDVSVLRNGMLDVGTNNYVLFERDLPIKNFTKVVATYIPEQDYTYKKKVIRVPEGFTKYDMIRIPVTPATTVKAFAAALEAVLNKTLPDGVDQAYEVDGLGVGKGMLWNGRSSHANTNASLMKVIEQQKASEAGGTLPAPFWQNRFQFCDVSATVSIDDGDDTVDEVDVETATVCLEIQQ
In words: Leishmania donovani Ubiquitin Activating Enzyme (LdE1). It counts as functional. Conditions: 30 µM.

Assay [3] concerns the target AMP-activated protein kinase, AMPK (Homo sapiens) (UniProt P54646+O43741+P54619+Q9UGJ0+Q9Y478+Q13131+Q9UGI9). As to the kind of experiment: AMP-dependent Kinase enzyme assay. An in vitro enzyme assay that detects ADP turnover that is directly proportional to AMPK activity. This uses naive AMPK that is activated during the assay with MK-8722. In kind it is functional. Conditions: 30 µM.

The target in assay [4] is Sialic acid-binding Ig-like lectin 9 (Homo sapiens) (UniProt Q9Y336). In words: Hs-Siglec9 ALPHAscreen SOP 20170721. The settings on record: 10 µM.
Chain of Sialic acid-binding Ig-like lectin 9 (Homo sapiens) (Q9Y336 whole entry): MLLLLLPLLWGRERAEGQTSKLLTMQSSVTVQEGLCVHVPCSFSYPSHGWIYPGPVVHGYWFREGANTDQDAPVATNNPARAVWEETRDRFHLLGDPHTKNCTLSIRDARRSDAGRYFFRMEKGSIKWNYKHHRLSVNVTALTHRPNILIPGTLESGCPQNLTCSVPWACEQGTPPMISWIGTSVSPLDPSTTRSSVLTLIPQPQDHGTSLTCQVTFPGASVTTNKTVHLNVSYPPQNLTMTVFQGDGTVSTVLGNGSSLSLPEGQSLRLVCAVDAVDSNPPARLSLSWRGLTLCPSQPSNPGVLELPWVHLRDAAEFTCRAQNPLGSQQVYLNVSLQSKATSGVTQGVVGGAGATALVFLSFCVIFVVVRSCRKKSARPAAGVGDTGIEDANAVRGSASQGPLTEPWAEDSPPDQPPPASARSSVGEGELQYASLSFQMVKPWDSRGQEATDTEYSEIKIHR
In the next assay the test system is Trypanosoma cruzi. In words: Trypanosoma cruzi phosphomannomutase and mannose-1-phosphate guanylyltransferase assay. In kind it is functional. Conditions: 10 µM.
The target of assay [5] is T2, Arginase-2, mitochondrial (Homo sapiens) (UniProt P78540).
T2 sequence (whole entry): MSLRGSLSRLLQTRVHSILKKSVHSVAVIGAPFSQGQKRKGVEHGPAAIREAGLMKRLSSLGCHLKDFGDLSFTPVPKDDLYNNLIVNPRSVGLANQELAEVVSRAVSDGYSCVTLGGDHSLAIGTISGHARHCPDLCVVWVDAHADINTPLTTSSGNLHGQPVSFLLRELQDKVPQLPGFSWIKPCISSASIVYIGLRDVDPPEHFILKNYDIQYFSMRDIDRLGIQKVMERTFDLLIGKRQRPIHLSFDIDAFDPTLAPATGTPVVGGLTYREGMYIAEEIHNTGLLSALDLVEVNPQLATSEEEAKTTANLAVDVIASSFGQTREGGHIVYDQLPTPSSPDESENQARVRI
As to the kind of experiment: in vitro enzyme assay to detect the production of urea directly proportional to the activity of Arginase II. Note: in the data most compounds retested in dose-response had high values. In kind it is functional. Conditions: 33.3 µM.

Assay [6] deals with T3, Proteasome subunit beta (Trypanosoma cruzi) (UniProt O96673).
T3 sequence (whole entry): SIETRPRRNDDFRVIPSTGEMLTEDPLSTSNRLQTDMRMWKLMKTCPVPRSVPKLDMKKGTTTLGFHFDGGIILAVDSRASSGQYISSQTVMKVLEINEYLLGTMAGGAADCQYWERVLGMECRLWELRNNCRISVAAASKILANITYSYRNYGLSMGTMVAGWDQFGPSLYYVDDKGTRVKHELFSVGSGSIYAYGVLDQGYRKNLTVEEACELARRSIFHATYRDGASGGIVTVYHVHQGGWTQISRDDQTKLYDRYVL
In words: Trypanosoma cruzi proteasome chymotrypsin-like activity (TcProtChymo) assay. Note: in the data most compounds retested in dose-response had high values. It counts as functional. The settings on record: 9.37 µM.

Another assay is filed under the species Homo sapiens. In words: To identify inhibition of the IFN signalling (Jak-Stat) pathway via expression of an eGFP reporter gene under the control of an IFN-stimulated response element (ISRE) containing MxA promoter. In kind it is functional. The settings on record: 30 µM.
Assay [7] deals with T4, Tyrosyl-tRNA synthetase, putative (Trypanosoma cruzi (strain CL Brener)) (UniProt Q4DSP6).
T4 sequence (whole entry): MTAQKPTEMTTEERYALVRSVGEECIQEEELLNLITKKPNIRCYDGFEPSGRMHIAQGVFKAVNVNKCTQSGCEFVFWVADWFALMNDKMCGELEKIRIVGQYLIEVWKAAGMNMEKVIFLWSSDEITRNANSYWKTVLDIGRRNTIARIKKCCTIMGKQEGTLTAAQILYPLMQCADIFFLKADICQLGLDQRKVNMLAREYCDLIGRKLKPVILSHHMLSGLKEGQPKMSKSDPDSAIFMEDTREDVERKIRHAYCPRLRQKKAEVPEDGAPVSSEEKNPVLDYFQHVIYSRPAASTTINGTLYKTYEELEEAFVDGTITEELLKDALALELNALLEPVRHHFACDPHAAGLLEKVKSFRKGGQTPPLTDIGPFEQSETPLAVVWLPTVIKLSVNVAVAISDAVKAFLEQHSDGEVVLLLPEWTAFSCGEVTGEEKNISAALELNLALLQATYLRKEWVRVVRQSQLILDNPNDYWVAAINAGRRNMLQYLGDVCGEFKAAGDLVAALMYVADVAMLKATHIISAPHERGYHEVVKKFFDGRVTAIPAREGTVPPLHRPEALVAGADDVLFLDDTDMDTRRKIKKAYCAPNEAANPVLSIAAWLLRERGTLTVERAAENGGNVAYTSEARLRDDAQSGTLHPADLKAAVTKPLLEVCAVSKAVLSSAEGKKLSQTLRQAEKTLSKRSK
In words: Trypanosoma cruzi tyrosyl tRNA synthetase (TcYRS) _High Tyrosine SOP. Note: in the data most compounds retested in dose-response had high values. Conditions: 30 µM. It counts as functional.

Assay [8] concerns the target T4, Tyrosyl-tRNA synthetase, putative (Trypanosoma cruzi (strain CL Brener)). As to the kind of experiment: Trypanosoma cruzi tyrosyl tRNA synthetase (TcYRS) SOP. In kind it is functional. The settings on record: 30 µM.
Assay [9] addresses Chromo domain-containing protein 1 (Saccharomyces cerevisiae (strain ATCC 204508 / S288c) (Baker's yeast)) (UniProt P32657). As to the kind of experiment: ScCHD-1 Enzyme Inhibition Assay. Note: in the data most compounds retested in dose-response had high values. It counts as functional. The settings on record: 30 µM.

Chain of Protein translocase subunit SecA (Escherichia coli (strain K12)) (P10408 whole entry): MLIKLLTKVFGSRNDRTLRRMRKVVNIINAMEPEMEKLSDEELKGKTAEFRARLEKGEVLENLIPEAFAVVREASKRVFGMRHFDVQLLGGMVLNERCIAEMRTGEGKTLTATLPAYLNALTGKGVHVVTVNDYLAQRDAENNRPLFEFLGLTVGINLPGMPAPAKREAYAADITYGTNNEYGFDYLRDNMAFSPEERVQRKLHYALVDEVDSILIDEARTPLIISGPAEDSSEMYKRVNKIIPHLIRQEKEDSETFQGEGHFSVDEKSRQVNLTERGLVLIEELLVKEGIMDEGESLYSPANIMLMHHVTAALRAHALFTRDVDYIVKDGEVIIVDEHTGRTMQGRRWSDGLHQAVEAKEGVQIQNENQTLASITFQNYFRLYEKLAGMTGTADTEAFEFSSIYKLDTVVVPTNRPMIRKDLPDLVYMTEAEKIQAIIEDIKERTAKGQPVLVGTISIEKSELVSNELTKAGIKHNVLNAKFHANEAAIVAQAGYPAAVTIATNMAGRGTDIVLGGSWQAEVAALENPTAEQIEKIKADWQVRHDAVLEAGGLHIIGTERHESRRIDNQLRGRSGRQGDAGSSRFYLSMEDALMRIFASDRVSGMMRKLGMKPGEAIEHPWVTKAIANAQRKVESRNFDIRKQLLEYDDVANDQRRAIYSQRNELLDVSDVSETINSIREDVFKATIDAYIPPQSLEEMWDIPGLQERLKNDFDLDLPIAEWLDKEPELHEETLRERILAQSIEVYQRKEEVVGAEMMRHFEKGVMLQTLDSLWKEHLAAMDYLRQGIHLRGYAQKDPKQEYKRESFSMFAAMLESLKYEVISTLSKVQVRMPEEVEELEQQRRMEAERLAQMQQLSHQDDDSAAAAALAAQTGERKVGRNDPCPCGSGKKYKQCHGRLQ
Chain of Chromo domain-containing protein 1 (Saccharomyces cerevisiae (strain ATCC 204508 / S288c) (Baker's yeast)) (P32657 whole entry, the tested form may be a part): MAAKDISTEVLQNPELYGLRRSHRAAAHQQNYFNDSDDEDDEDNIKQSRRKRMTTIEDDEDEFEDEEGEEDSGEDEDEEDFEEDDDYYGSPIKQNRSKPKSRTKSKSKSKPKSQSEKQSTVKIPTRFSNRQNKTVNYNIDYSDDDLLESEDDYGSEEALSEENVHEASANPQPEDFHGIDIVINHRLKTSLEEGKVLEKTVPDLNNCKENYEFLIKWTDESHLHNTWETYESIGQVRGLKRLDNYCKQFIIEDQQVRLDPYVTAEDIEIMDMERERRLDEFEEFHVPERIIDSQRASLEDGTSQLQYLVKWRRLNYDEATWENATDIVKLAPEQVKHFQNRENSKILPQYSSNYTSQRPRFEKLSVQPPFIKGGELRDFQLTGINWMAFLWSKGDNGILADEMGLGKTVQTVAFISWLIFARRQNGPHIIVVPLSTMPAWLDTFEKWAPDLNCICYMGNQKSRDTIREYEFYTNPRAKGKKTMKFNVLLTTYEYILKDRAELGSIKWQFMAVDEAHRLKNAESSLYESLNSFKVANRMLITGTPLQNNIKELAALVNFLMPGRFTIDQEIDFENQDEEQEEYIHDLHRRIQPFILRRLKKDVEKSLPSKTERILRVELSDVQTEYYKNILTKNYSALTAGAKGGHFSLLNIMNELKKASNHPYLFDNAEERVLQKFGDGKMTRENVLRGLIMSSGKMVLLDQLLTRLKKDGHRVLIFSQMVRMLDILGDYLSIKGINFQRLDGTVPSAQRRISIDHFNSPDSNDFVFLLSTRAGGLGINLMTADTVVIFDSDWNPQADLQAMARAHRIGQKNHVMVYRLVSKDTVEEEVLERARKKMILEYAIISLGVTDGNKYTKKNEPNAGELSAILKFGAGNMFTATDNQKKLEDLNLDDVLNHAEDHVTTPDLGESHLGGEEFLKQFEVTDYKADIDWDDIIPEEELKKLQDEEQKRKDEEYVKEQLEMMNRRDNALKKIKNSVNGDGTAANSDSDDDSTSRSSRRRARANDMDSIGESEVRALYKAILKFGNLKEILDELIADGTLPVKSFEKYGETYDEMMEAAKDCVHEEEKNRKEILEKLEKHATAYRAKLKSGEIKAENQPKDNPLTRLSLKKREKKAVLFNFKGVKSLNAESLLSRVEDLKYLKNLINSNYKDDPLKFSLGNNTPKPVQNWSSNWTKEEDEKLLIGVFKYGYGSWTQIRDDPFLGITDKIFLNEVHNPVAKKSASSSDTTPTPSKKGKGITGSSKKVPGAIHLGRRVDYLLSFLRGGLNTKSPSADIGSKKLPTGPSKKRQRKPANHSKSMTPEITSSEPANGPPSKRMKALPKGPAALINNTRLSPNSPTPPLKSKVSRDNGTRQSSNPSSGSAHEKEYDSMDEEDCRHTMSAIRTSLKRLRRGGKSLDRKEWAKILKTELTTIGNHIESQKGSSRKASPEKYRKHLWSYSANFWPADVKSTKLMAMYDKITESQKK

In the case of `CCc1ccc(CN2CC[C@H]3C[C@H](c4nnc(C)[nH]4)O[C@@H]3C2)o1`, the Percent Effect in assay [1] was -2%; in [2], 0%; in assay [3] it was -2.87%; in assay [4], 34.9%; in the assay on Trypanosoma cruzi, 9.52%; in [5] it was -6.79%. For the same compound, the Percent Effect in assay [6] was 17.2%; in the assay listed under Homo sapiens, 9.84%; in assay [7] it was 0%; in assay [8] it was -1.24%; in assay [9] it was -3.68%.
For the compound `O=C1[C@H]2CN(Cc3nccs3)C[C@H]2CN1c1ccsc1`, the Percent Effect in assay [1] is -6.53%; in [2], 0%; in assay [3] it was 8.27%; in assay [4] it was -7.06%; with Trypanosoma cruzi, -2.25%; in assay [5] it was 0.319%. For the same compound, the Percent Effect in [6] was 12.4%; in the assay filed under Homo sapiens, -3.04%; in [7], -1.08%; in assay [8], 2.56%; in assay [9], -0.738%.
Regarding `Cc1ccccc1C(=O)CN1C(=O)c2ccccc2CS1(=O)=O`, the Percent Effect in [1] is -2.33%; in assay [2], -10.8%; in assay [3], 2.31%; in assay [4] it was -3.21%; with Trypanosoma cruzi it was -5.41%; in [5] it was -2.86%. Further, the Percent Effect in assay [6] is 12.8%; in the assay listed under Homo sapiens, 18.7%; in assay [7], -25.9%; in [8], -31.7%; in assay [9], 14.8%.
For `Cn1cccc1C(=O)N1CCN(CC2CC2)c2ncccc2C1`, the Percent Effect in [1] was -6.82%; in [2], 10.7%; in assay [3] it was -5.74%; in assay [4], 2.72%; in the assay with Trypanosoma cruzi it was 2.7%; in [5], -56.8%. Moreover, the Percent Effect in [6] is 7.18%; in the assay filed under Homo sapiens it was 3.32%; in [7], 1.04%; in assay [8], 10%; in assay [9], -4.08%.
Turning to `CNc1cncc(C2CCCN2Cc2ccccn2)n1` (centres undefined), the Percent Effect in assay [1] is -2.75%; in assay [2], -4.05%; in assay [3], 3.64%; in assay [4], 7.85%; in the assay with Trypanosoma cruzi it was 2.37%; in assay [5], 1.62%. In addition, the Percent Effect is 29.5% in assay [6]; -2.5% in the assay listed under Homo sapiens; 9.68% in assay [7]; 9.09% in assay [8]; -18.3% in assay [9].
With `Cn1cc2c(n1)C(CNC(=O)Cc1ccsc1)OCC2` (centres undefined), the Percent Effect was -4.65% in assay [1]; 7.79% in [2]; -2.5% in assay [3]; -0.415% in assay [4]; 4.83% with Trypanosoma cruzi; -7.1% in assay [5]. Besides, the Percent Effect is 2.26% in assay [6]; 7.06% in the assay listed under Homo sapiens; 2.12% in [7]; 3.85% in assay [8]; -6.29% in [9].
With `O=C1CCC2(CCN(c3ncc(F)cn3)CC2)N1CCN1CCCC1`, the Percent Effect in [1] was -2.97%; in assay [2] it was 7.79%; in assay [3], -0.558%; in assay [4] it was -6.43%; in the assay on Trypanosoma cruzi, -2.07%; in assay [5], 1.94%. The Percent Effect in [6] is 21.4%; in the assay filed under Homo sapiens it was 12.5%; in assay [7] it was 1.06%; in assay [8], 3.85%; in assay [9], -7.84%.
`CC(=O)NCc1ccc(C(=O)N2CCCC2c2cnn(C)c2)o1` (centres undefined): the Percent Effect in assay [1] was -4.23%; in assay [2] it was -2.63%; in assay [3], -0.621%; in assay [4], 3.5%; in the assay with Trypanosoma cruzi, -0.467%; in assay [5], 3.24%. Besides, the Percent Effect in assay [6] is 6.51%; in the assay filed under Homo sapiens, -0.0723%; in [7] it was -0.493%; in [8], -1.24%; in assay [9], 2.06%.
`O=C(N[C@@H]1CN(c2ncccn2)[C@@H]2CCCO[C@@H]21)c1cnccn1`: the Percent Effect in [1] was -3.44%; in [2], 2.67%; in assay [3], 2.76%; in assay [4], 2.22%; in the assay with Trypanosoma cruzi, 0.772%; in assay [5], -38.9%. For the same compound, the Percent Effect in assay [6] is 9.91%; in the assay listed under Homo sapiens it was -16.7%; in assay [7], 6.25%; in [8], 20%; in assay [9], -7.55%.
